The values that follow come from ChEMBL document CHEMBL3988442, “University of Dundee, Small-Polar-MMV Screening Library” (2021).

What all share (design): scale not given: direction of the effect not stated beside the values
Assay [1] deals with Protein translocase subunit SecA (Escherichia coli (strain K12)) (UniProt P10408). Description: Assay to Identify E. coli SecA ATPase Inhibitors. Format: functional. The following applies: 30 µM.
In assay [2] the target is T1, Ubiquitin-activating enzyme e1, putative (Leishmania donovani (strain BPK282A1)) (UniProt E9BSI1).
T1 sequence (whole entry): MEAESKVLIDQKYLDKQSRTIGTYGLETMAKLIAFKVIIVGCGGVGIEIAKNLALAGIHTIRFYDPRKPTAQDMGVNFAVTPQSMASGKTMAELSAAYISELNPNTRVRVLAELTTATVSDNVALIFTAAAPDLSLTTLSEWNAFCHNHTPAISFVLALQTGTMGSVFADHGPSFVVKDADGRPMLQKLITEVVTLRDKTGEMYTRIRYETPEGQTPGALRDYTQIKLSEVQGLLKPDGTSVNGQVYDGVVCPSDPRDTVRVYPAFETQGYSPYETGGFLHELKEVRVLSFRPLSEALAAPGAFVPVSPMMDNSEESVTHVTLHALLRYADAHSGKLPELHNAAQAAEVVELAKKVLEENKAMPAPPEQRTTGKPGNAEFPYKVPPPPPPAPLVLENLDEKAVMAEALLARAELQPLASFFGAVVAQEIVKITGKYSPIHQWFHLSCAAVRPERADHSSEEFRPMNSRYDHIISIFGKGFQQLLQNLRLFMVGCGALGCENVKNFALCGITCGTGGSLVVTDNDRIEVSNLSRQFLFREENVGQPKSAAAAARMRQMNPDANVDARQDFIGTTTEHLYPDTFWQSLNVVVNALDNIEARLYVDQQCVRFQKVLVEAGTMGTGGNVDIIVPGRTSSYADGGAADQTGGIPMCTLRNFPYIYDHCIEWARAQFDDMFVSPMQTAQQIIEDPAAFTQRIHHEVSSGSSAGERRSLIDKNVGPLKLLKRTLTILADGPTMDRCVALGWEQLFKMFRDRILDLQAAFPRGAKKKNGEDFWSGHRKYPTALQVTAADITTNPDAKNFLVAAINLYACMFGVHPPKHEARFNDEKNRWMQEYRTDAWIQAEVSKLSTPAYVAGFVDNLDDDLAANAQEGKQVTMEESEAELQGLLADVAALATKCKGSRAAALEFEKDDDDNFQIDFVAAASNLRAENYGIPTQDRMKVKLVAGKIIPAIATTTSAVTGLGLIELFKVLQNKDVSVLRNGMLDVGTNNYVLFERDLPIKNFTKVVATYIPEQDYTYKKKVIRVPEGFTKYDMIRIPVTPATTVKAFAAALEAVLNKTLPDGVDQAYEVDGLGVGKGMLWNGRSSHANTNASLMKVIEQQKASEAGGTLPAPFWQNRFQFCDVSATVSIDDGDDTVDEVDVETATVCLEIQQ
Description: Leishmania donovani Ubiquitin Activating Enzyme (LdE1). Format: functional. The following applies: 30 µM.

Assay [3] addresses AMP-activated protein kinase, AMPK (Homo sapiens) (UniProt P54646+O43741+P54619+Q9UGJ0+Q9Y478+Q13131+Q9UGI9). The assay is described as follows: AMP-dependent Kinase enzyme assay. An in vitro enzyme assay that detects ADP turnover that is directly proportional to AMPK activity. This uses naive AMPK that is activated during the assay with MK-8722. The following applies: 30 µM. The assay is classed as functional.

For assay [4], the target named is Sialic acid-binding Ig-like lectin 9 (Homo sapiens) (UniProt Q9Y336). Description: Hs-Siglec9 ALPHAscreen SOP 20170721. The following applies: 10 µM.
Chain of Sialic acid-binding Ig-like lectin 9 (Homo sapiens) (Q9Y336 whole entry): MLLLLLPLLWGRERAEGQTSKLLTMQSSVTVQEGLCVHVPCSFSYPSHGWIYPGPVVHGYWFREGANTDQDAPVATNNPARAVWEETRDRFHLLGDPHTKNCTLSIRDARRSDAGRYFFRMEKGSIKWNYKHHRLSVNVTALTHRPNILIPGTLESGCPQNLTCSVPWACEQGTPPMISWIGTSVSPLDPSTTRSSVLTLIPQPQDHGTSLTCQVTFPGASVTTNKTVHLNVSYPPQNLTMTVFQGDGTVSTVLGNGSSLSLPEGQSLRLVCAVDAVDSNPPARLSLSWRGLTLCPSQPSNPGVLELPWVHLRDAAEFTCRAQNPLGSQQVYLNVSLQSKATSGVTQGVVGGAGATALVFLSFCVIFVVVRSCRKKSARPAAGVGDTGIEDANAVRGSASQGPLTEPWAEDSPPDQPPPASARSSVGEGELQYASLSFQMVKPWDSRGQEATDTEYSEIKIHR
Another assay deals with Trypanosoma cruzi. Description: Trypanosoma cruzi phosphomannomutase and mannose-1-phosphate guanylyltransferase assay. Format: functional. As to conditions: 10 µM.
Assay [5] has as its target T2, Arginase-2, mitochondrial (Homo sapiens) (UniProt P78540).
T2 sequence (whole entry): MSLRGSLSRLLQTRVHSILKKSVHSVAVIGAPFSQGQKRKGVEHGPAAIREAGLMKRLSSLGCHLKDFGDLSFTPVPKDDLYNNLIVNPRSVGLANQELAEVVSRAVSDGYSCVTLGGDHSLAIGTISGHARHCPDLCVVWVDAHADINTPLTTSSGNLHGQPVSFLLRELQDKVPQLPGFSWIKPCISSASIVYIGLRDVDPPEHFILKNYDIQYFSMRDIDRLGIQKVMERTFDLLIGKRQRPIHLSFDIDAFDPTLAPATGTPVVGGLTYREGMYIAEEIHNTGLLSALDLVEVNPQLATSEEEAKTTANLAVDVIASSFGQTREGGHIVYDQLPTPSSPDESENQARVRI
The assay is described as follows: in vitro enzyme assay to detect the production of urea directly proportional to the activity of Arginase II. Also: in the data most compounds retested in dose-response had high values. Format: functional. The following applies: 33.3 µM.

The target of assay [6] is T3, Proteasome subunit beta (Trypanosoma cruzi) (UniProt O96673).
T3 sequence (whole entry): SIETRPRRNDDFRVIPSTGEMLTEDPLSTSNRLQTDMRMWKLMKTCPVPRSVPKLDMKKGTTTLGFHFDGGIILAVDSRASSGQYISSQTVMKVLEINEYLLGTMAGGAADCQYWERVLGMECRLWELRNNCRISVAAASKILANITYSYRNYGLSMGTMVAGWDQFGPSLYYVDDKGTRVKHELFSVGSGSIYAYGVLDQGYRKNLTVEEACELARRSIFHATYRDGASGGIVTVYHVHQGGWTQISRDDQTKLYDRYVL
Description: Trypanosoma cruzi proteasome chymotrypsin-like activity (TcProtChymo) assay. Also: in the data most compounds retested in dose-response had high values. The assay is classed as functional. The following applies: 9.37 µM.

For the next assay, the species on record is Homo sapiens. The assay is described as follows: To identify inhibition of the IFN signalling (Jak-Stat) pathway via expression of an eGFP reporter gene under the control of an IFN-stimulated response element (ISRE) containing MxA promoter. The assay is classed as functional. The following applies: 30 µM. (In general: A reporter such as luciferase makes a cellular process visible.)

The target of assay [7] is T4, Tyrosyl-tRNA synthetase, putative (Trypanosoma cruzi (strain CL Brener)) (UniProt Q4DSP6).
T4 sequence (whole entry): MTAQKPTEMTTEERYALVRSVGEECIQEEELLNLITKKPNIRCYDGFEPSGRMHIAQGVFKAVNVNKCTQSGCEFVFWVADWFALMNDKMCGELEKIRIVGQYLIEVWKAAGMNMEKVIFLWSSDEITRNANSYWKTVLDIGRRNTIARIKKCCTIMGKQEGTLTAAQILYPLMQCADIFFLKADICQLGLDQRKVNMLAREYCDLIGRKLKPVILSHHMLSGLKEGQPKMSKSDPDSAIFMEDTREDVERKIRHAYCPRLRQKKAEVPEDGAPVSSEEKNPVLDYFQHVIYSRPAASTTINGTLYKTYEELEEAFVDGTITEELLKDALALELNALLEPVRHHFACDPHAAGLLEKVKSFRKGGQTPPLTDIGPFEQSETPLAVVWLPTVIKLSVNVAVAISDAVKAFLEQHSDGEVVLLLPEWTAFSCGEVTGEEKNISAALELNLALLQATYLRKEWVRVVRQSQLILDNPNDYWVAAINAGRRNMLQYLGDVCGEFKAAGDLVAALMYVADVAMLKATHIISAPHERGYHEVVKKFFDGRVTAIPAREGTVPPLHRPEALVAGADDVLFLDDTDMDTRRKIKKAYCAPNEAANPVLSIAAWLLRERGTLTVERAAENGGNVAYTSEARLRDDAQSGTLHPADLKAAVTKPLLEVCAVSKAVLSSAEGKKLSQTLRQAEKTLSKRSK
The assay is described as follows: Trypanosoma cruzi tyrosyl tRNA synthetase (TcYRS) _High Tyrosine SOP. Also: in the data most compounds retested in dose-response had high values. Format: functional. As to conditions: 30 µM.

For assay [8], the target named is T4, Tyrosyl-tRNA synthetase, putative (Trypanosoma cruzi (strain CL Brener)). Description: Trypanosoma cruzi tyrosyl tRNA synthetase (TcYRS) SOP. The assay is classed as functional. The following applies: 30 µM.
The target in assay [9] is Chromo domain-containing protein 1 (Saccharomyces cerevisiae (strain ATCC 204508 / S288c) (Baker's yeast)) (UniProt P32657). The assay is described as follows: ScCHD-1 Enzyme Inhibition Assay. Also: in the data most compounds retested in dose-response had high values. The assay is classed as functional. As to conditions: 30 µM.
Chain of Chromo domain-containing protein 1 (Saccharomyces cerevisiae (strain ATCC 204508 / S288c) (Baker's yeast)) (P32657 whole entry, the tested form may be a part): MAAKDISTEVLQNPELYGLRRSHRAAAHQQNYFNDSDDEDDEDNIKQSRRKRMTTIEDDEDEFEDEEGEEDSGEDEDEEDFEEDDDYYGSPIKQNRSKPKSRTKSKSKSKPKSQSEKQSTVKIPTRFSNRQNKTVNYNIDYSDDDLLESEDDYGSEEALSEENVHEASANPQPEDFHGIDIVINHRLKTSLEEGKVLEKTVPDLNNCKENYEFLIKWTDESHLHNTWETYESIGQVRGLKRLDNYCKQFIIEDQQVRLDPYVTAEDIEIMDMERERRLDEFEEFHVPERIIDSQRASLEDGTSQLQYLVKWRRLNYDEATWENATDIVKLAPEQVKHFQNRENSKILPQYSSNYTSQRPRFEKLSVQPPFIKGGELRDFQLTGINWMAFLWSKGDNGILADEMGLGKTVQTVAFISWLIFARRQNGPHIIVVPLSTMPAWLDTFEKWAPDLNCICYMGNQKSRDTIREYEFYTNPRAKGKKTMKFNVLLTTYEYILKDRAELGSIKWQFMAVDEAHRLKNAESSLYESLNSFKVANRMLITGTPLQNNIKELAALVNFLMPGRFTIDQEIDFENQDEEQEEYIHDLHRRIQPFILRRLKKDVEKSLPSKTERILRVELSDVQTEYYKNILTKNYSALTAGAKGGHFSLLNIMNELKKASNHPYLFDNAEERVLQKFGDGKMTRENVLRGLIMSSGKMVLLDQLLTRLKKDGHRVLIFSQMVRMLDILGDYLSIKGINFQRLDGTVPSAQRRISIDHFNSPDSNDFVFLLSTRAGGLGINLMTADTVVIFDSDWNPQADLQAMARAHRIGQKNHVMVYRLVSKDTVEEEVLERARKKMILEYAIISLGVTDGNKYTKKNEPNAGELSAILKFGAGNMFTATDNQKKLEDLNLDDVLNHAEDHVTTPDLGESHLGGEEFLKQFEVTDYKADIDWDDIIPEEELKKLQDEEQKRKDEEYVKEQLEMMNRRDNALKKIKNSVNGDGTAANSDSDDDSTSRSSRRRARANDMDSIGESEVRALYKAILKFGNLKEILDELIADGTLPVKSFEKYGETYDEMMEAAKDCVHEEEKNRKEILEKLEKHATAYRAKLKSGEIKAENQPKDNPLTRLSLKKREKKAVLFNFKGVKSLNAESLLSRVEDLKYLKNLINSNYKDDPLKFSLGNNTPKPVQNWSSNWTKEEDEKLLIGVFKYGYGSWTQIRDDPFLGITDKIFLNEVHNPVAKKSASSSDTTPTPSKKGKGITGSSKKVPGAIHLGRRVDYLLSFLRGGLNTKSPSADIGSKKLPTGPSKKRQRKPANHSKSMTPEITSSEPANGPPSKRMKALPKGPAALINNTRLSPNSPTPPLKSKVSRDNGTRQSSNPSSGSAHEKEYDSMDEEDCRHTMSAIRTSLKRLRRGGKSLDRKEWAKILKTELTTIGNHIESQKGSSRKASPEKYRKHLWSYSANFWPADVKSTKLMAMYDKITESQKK

SMILES strings stand for the structures. For some of these results: Results with a measured potency or affinity are listed apart.

Chain of Protein translocase subunit SecA (Escherichia coli (strain K12)) (P10408 whole entry): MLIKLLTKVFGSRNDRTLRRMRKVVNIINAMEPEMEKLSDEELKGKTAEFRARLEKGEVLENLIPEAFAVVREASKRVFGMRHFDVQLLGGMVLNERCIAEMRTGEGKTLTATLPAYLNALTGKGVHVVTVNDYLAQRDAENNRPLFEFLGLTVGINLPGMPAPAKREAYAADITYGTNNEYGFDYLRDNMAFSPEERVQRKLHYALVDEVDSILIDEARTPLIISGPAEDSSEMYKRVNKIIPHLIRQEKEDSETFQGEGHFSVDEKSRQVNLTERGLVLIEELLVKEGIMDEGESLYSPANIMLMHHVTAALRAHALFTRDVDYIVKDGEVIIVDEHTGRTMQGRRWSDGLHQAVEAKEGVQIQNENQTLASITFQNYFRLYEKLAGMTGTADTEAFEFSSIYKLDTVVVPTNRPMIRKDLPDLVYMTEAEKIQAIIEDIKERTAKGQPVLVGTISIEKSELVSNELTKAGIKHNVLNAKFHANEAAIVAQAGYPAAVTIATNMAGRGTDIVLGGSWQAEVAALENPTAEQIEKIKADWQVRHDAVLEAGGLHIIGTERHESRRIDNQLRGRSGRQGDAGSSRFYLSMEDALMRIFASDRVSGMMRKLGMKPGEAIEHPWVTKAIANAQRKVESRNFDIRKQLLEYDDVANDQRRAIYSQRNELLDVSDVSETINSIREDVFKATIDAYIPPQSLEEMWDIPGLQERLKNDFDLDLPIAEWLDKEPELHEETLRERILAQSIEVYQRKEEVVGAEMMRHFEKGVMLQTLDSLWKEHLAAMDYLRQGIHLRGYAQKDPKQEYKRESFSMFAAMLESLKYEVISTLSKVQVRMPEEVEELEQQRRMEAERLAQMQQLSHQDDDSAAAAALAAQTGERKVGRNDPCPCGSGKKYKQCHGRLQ

With `CCn1cc2c(n1)CN(Cc1ccoc1)CC2COCC1CC1` (stereo not drawn), the Percent Effect is -5.08% in [1]; -10.8% in assay [2]; -0.58% in assay [3]; 2.38% in assay [4]; 6.64% in the assay with Trypanosoma cruzi; -1.67% in assay [5]. Further, the Percent Effect in assay [6] was 7.69%; in the assay listed under Homo sapiens it was -8.7%; in assay [7] it was 11.9%; in assay [8], 8.54%; in assay [9], -4.61%.

In the case of `O=C(NCCS(=O)(=O)N1CCc2ccccc21)c1c(O)cc(F)cc1F`, the Percent Effect in [1] was -5.35%; in [2] it was 2.6%; in assay [3], -0.496%; in assay [4], -10.7%; in the assay with Trypanosoma cruzi it was 4.41%; in [5] it was -6.11%. Also, the Percent Effect in assay [6] is 8%; in the assay listed under Homo sapiens it was 4.49%; in assay [7], -12.4%; in assay [8], 0%; in assay [9], -23.1%.

Regarding `c1nc2n(n1)CC(NCc1nc(-c3ccsc3)no1)CC2` (stereo not drawn), the Percent Effect is -3.43% in [1]; 0% in assay [2]; -5.33% in assay [3]; -3.06% in assay [4]; -1.02% in the assay with Trypanosoma cruzi; -0.554% in assay [5]. Also, the Percent Effect in assay [6] was -5.92%; in the assay filed under Homo sapiens, 4.74%; in assay [7], 2.97%; in assay [8], 6.1%; in assay [9], 7.25%.

Consider `COc1cccc(CNCCc2cc(F)cc3c2OCOC3)c1`, for which the Percent Effect in assay [1] was -2.14%; in assay [2], 1.39%; in assay [3], -14.2%; in [4], 27%; in the assay with Trypanosoma cruzi it was 6.51%; in assay [5], 3.53%. For the same compound, the Percent Effect in [6] was 8.42%; in the assay filed under Homo sapiens, 1.36%; in assay [7], 0%; in [8], 5.13%; in assay [9], -4.8%.

For `CCc1nc(CN(C)CC2CCN(CC(C)O)CC2)no1` (stereo not drawn), the Percent Effect in assay [1] was -2.22%; in assay [2], 0%; in [3], -8.55%; in assay [4], 0.164%; in the assay on Trypanosoma cruzi it was 9.46%; in assay [5] it was -2.86%. For the same compound, the Percent Effect in assay [6] was 1.03%; in the assay filed under Homo sapiens, -23.1%; in assay [7] it was 2.65%; in assay [8], 7.32%; in [9], -1.75%.

With `CCCN1CCCn2nc(CNC(=O)CCc3scnc3C)cc2C1`, the Percent Effect was -2.71% in assay [1]; 20.8% in assay [2]; -13.3% in assay [3]; 19.9% in [4]; 3.98% with Trypanosoma cruzi; 8.39% in [5]. Besides, the Percent Effect is 16.7% in assay [6]; -7.34% in the assay listed under Homo sapiens; 5.26% in assay [7]; 17.9% in [8]; -7.37% in assay [9].

In the case of `O=C(C1CCC1)N1CCN(Cc2ccsc2)[C@H]2CS(=O)(=O)C[C@H]21`, the Percent Effect in assay [1] is -4.53%; in [2], 2.6%; in assay [3], 1.04%; in assay [4], 4.76%; in the assay on Trypanosoma cruzi, -5.41%; in assay [5] it was 1.38%. In addition, the Percent Effect in [6] is 15.8%; in the assay filed under Homo sapiens, 2.92%; in assay [7] it was 2.15%; in assay [8], 3.7%; in assay [9], -0.294%.

For the compound `CC(C)n1cc(CN2CCCN(C(=O)c3nccnc3N)CC2)cn1`, the Percent Effect is -3.12% in assay [1]; 13.5% in [2]; -6.54% in assay [3]; -11.2% in assay [4]; -0.586% with Trypanosoma cruzi; 5.83% in assay [5]. Further, the Percent Effect was 17% in assay [6]; 21.2% in the assay filed under Homo sapiens; 8.91% in assay [7]; 11% in [8]; 5% in assay [9].
